HT1080 IDH1KD tx – qHTS for induction of synthetic lethality in tumor cells producing 2HG: qHTS for the HT-1080-IDH1KD cell line. Potency, µM (doses to about 46.1 µM), for inactives: at the top dose activity, negative = toxicity, actives largely listed as cytotoxic. HT-1080 IDH1 knockdown viability, ATP luminescence, 48 h. AID 686971, 2013. hit rate 2% among 360,000;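 further: 0% = DMSO wells and -100% = cell-free medium wells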
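Assay cells: HT-1080 with IDH1 knockdown, 750 per well, RPMI/5% FBS. Exposure: 48 h at 37 °C following 2 h pre-incubation. Read: CellTiter-Glo luminescence; fitted concentration-response, curve class assigned.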
DT40 TDP1 CPT – qHTS for Inhibitors of human tyrosyl-DNA phosphodiesterase 1 (TDP1): qHTS in cells in presence of CPT | chicken DT40 Tdp1-/-;hTDP1 cells + 20 nM CPT, ATP luminescence, 48 h | Potency, µM (highest dose often 46.2 µM), without a hit: at the highest dose activity change, negative = growth inhibition, usual class: inhibitors | hit rate 12% among 420,000; further: nearly all actives have a fitted effect of over 55% in size
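Chicken DT40 Tdp1-/- cells stably complemented with human TDP1 were seeded at 400 cells/well in medium containing 20 nM camptothecin, exposed to pin-transferred compounds, and grown at 37 °C for at least 48 hr. Viability was read as ATP luminescence.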
TDP1 cell noCPT – qHTS for Inhibitors of human tyrosyl-DNA phosphodiesterase 1 (TDP1): qHTS in cells in absence of CPT. DT40 Tdp1-/- hTDP1 cells, no CPT, ATP luminescence, 48 h. Potency, µM (highest dose often 46.2 µM), inactives show top-dose activity change, negative = growth inhibition, most hits filed as inhibitors. hit rate 15% among 420,000. AID 686978, 2013; further: nearly all actives have a fitted effect of over 55% in size
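No-CPT arm: Tdp1-/-;hTDP1 DT40 cells (400/well) plus compounds, incubated ≥48 hr at 37 °C. Readout CellTiter-Glo luminescence.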
KB-V1 MDR tox – qHTS assay for MDR1-selective chemotherapeutics: Primary screen using the drug-selected MDR subline cells KB-V1; KB-V1 MDR cells viability, CellTiter-Glo, 72 h; hit rate 3.4% among 400,000; Potency, µM (highest dose often 46.1 µM), hits mostly cytotoxic; further: nearly all actives have a fitted effect of over 60% in size
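Cells of the MDR subline KB-V1 are plated, dosed with compound at multiple concentrations, and incubated 72 h at 37 degrees C; CellTiter-Glo is then added and luminescence read after 10 min.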
KB-3-1 tox – qHTS assay for MDR1-selective chemotherapeutics: Primary screen using the parental adenocarcinoma cell KB-3-1 | KB-3-1 viability, CellTiter-Glo ATP luminescence, 72 h | Potency, µM (series often up to 46.1 µM), hits mostly cytotoxic | hit rate 1.4% among 400,000 | AID 1347075, 2019; further: nearly all actives have a fitted effect of over 60% in size
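Multi-concentration cytotoxicity screen in KB-3-1 cells grown in DMEM lacking phenol red with 10% FBS. After 72 h at 37 °C with compound, ATP-dependent luminescence was recorded.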
HT1080-NT tox – qHTS for induction of synthetic lethality in tumor cells producing 2HG: qHTS for the HT-1080-NT fibrosarcoma cell line; HT-1080-NT fibrosarcoma viability, CellTiter-Glo ATP luminescence, 48 h; Potency, µM (top dose mostly 46.1 µM), for the others: at the top dose activity, negative = less viability, usual class: cytotoxic; hit rate 1.6% among 360,000; AID 686970, 2013;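 further: NT is the 2HG producing partner of a matched IDH1 knockdown line; 0% = DMSO-treated cells and -100% = media-only wells without cells; nearly all actives have a fitted effect of over 55% in size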
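A 48-hour cytotoxicity screen used HT-1080-NT cells plated 2 hours before compound delivery. ATP-based CellTiter-Glo luminescence measured viability, normalized to DMSO and no-cell controls.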
* hit, by the source's call; i = inactive; u = inconclusive; x = no result given; ! = a repeat was not active; [ ] = remark or other dose. An excerpt weighted towards active compounds, which were near 19% of everything screened. The call rests on the fitted dose curve; in most records, active means well fitted curve in the direction sought with a large enough effect; inconclusive means small, poorly fitted or top-dose-only effect, or another doubt; inactive means no such curve, though single readings can be large; an effect the other way counts as inactive or inconclusive. Unless noted, on the % scale 0 is the no-effect control and ±100 the full control effect; potency means the concentration at half of the fitted maximal effect.

SMILES	HT1080 IDH1KD tx	DT40 TDP1 CPT	TDP1 cell noCPT	KB-V1 MDR tox	KB-3-1 tox	HT1080-NT tox
CN(C)C(=O)c1ccc(NC(=O)Cn2nnnc2-c2ccccc2F)cc1	x	14.6µM*	18.4µM*	x	x	x
O=C(NCC1COc2ccccc2O1)C1CCN(S(=O)(=O)c2ccccc2)CC1 (stereo unspecified)	u	-21.2%	-18.6%	i	i	19.1%
O=C(CC1SC(=Nc2cccc3ccccc23)N(Cc2ccccn2)C1=O)Nc1ccccc1Br (stereo unspecified)	-24.4%	4.61µM*	2.31µM*	16.4µM*	u	-13.7%
COc1cc(OC)cc(C(=O)Nc2cccc3cccnc23)c1	-5.5%	u	u	u	i	-2.1%
Cc1nnc2c(NC3CCCCC3)nc3ccccc3n12	-1.7%	-15.9%	u	u	i	-1.1%
COc1cc(C)ccc1S(=O)(=O)N1CCN(C23CC4CC(CC(C4)C2)C3)CC1	6.5%	u	16.4µM*	13µM*	i	4.7%
Cn1c(=O)c2c(nc(N3CCCCCC3)n2CC(=O)c2ccccc2)n(C)c1=O	2.4%	-23.5%	u	i	i	5.6%
CN(C(=O)Cn1nnc(-c2ccc(S(C)(=O)=O)cc2)n1)c1ccccc1	x	1.0%	-10.7%	i	i	x
CSc1cccc(NC(=O)C2CCCN(c3ncnc4c3nc3n4CCCCC3)C2)c1 (stereo unspecified)	4.5%	u	14.6µM*	14.6µM*	u	2.0%
OCC1(Cc2cccc(Cl)c2)CCCN(Cc2cnn(-c3ccccc3)c2)C1 (stereo unspecified)	-14.8%	u	13µM*	i	i	-1.8%
Cc1ccc2cc(CCl)c(Cl)nc2c1	3.1%	16.4µM*	20.6µM*	i	i	17.4%
COc1ccc(CN2CCCC(CO)(Cc3cccc(Cl)c3)C2)cc1OC (stereo unspecified)	-17.1%	-28.8%	20.6µM*	i	i	-28.9%
O=C(NCC(=O)N1CCC(Cc2ccccc2)CC1)c1ccccc1F	-17.2%	u	20.6µM*	u	i	-3.1%
COc1ccc(CNC(=O)C2CCN(S(=O)(=O)c3ccc4c(c3)N(C(C)=O)CCO4)CC2)cc1	-4.0%	2.6%	8.3%	i	i	10.9%
COc1ccc(-c2nc3c(C)cc(Br)cn3c2Cc2cccc(F)c2)cc1OC	u	u	u	i	i	u
CCOC(=O)c1c(-c2ccccc2)csc1NC(=O)CSc1nc(C)cc(C)n1	-12.7%	u	23.1µM*	i	i	-8.9%
CCn1cc(C(=O)N2CCN(c3cccc(Cl)c3)CC2)c(=O)c2cc(S(=O)(=O)N3CCCCC3)ccc21	x	-9.5%	0.6%	i	u	x
O=[N+]([O-])c1cc(C(F)(F)F)ccc1N1CCN(S(=O)(=O)c2ccc3ccccc3c2)CC1	-13.4%	u	u	5.17µM*	18.4µM*	-7.2%
COc1ccc(/C=C/c2ccc3cccc(O)c3n2)c(OC)c1OC	u	9.2µM*	10.3µM*	i	i	u
C[C@@H]1CN([C@@H](C)CO)C(=O)CCCn2nncc2CO[C@H]1CN(C)S(=O)(=O)c1ccccc1C#N	-3.5%	-9.1%	-19.8%	i	i	16.0%
COc1ccc(C(=O)Nc2cc(-c3nc4ncccc4o3)ccc2C)cc1Br	x	u	u	i	i	x
CC1=CNC(=O)CC(C)(C)C1	29.2%	-0.6%	-2.1%	i	i	23.5%
CCOC(=O)[C@@H]1[C@H]2COc3cc(OC)ccc3[C@@H]2N2C(=O)N(c3ccc(C(F)(F)F)cc3)C(=O)[C@]12C	18.6%	23.1µM*	20.6µM*	i	i	10.6%
Cc1ccc(-c2csc3ncnc(N4CCN(S(=O)(=O)c5ccc(C#N)cc5)CC4)c23)cc1	13.1%	u	16.4µM*	i	i	11.7%
CC1CCN(C(=O)C(C)Sc2nc(-c3ccccc3)cc(C(F)(F)F)n2)CC1 (stereo unspecified)	u	25.9µM*	29.1µM*	u	u	u
SMILES	HT1080 IDH1KD tx	DT40 TDP1 CPT	TDP1 cell noCPT	KB-V1 MDR tox	KB-3-1 tox	HT1080-NT tox
COC(=O)c1ccc2c(c1)C(C)(C)C(/C=C/c1ccc(O)cc1)=[N+]2C	2.82µM*	2.51µM*	2.82µM*	6.31µM*	u	5.01µM*
CCOC(=O)N(C)c1c(CC)nc2c(OCc3ccccc3C)cccn12	5.5%	u	14.6µM*	16.4µM*	u	4.4%
CC(=O)N1CCc2cc(S(=O)(=O)NCc3ccc(C)cc3)ccc21	-17.2%	u	7.31µM*	i	u	0.1%
CCc1nc2ccc(C(=O)NC3CCN(Cc4ccccc4)CC3)cn2c1N(C)Cc1ccc(N(C)C)cc1	-5.6%	u	u	i	i	-24.4%
Cc1ccc(-c2nnc(Oc3cccc(C)c3)c3ccccc23)cc1	1.0%	u	u	i	i	2.9%
O=C(N/N=C/c1cccc(O)c1)c1ccc2c(c1)OCCO2	-0.2%	1.3%	3.7%	i	i	-5.2%
C=CCNCCCCOc1ccc(Br)cc1C	-29.4%	u	u	i	i	-17.4%
O=[N+]([O-])c1cccc(COc2ccc(CN3CCOCC3)cc2)c1	3.0%	u	16.4µM*	i	i	2.1%
COc1ccc(-c2nc(C3CCCCC3)no2)cc1OC	-21.7%	-20.7%	-16.4%	16.4µM*	i	18.8%

Bioassay records (PubChem BioAssay)
